Test results: PubChem BioAssay (Tox21)
Inconclusive results are not listed. Calls of active or inactive are those of the source. Calls follow the shape of the dose curve; as a rule, active = well fitted curve in the direction sought with a large enough effect in the repeat runs; inconclusive = weak or mixed curves; inactive = no such curve, though single readings can be large; an effect the other way counts as inactive or inconclusive.

What was measured:
[1] = A CellTox Green Cytotoxicity Assay to monitor cytotoxicity in HEK293 cells - 40 hour (AID 1224871); also: nearly all actives have a fitted effect of over 45% in size
In short: (§1)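 Seeding of HEK293 cells together with cytotoxicity dye preceded a 5 h incubation at 37 C/5% CO2. Test compounds in DMSO were then added and fluorescence monitored across 40 h.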

[2] = qHTS RealTime-Glo MT Cell Viability Assay in HEK293 cells - 16 hour (AID 1224872); also: top concentration of the series differs between compounds; nearly all actives have a fitted effect of over 50% in size
In short: (§2)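 Viability tracked continuously by luminescence as live cells reduce a prosubstrate for NanoLuc; HEK293 cells preincubated 5 h, compound-treated at 37 C, and read at 0, 8, 16, 24, 32 and 40 h.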

[3] = qHTS RealTime-Glo MT Cell Viability Assay in HepG2 cells - 8 hour (AID 1224873); also: nearly all actives have a fitted effect of over 55% in size
In short: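 HepG2 cells mixed with RealTime-Glo MT reagents (NanoLuc plus cell-permeant prosubstrate) were seeded at 600 cells/well, incubated 5 h at 37 C/5% CO2, then pinned with compounds in DMSO; nonlytic luminescence tracked viability during 40 h treatment.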

[4] = qHTS RealTime-Glo MT Cell Viability Assay in HEK293 cells - 40 hour (AID 1224874); conditions: RealTime-Glo luminescence; max response: stronger effect = lower value; also: nearly all actives have a fitted effect of over 50% in size
In short: (§3)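 Tox21 screen in HEK293 using RealTime-Glo MT chemistry, with cells and reagent co-dispensed. Luminescence proportional to viable cell number was captured at intervals during 40 h compound exposure at 37 C.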

[5] = A CellTox Green Cytotoxicity Assay to monitor cytotoxicity in HEK293 cells - 24 hour (AID 1224875); also: series mostly up to about 77 µM; nearly all actives have a fitted effect of over 45% in size
In short: as §1

[6] = A CellTox Green Cytotoxicity Assay to monitor cytotoxicity in HepG2 cells - 16 hour (AID 1224876); also: nearly all actives have a fitted effect of over 45% in size
In short: (§4)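 Nonlytic assay: viable cells exclude the dye, so fluorescence scales with cell death. HepG2 at 600 cells/well, compounds added after 5 h, signal read across 40 h.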

[7] = qHTS RealTime-Glo MT Cell Viability Assay in HepG2 cells - 32 hour (AID 1224877); also: nearly all actives have a fitted effect of over 55% in size
In short: (§5)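 Viability was tracked continuously by NanoLuc luminescence from prosubstrate reduced by living HepG2 cells, at successive time points over 40 h of compound exposure. Cells with reagent were preincubated 5 h at 37 °C before compound addition.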

[8] = A CellTox Green Cytotoxicity Assay to monitor cytotoxicity in HepG2 cells - 24 hour (AID 1224878); also: nearly all actives have a fitted effect of over 45% in size
In short: as §4

[9] = A CellTox Green Cytotoxicity Assay to monitor cytotoxicity in HepG2 cells - 40 hour (AID 1224879); also: nearly all actives have a fitted effect of over 40% in size
In short: as §4

[10] = qHTS RealTime-Glo MT Cell Viability Assay in HEK293 cells - 0 hour (AID 1224880)
In short: as §3

[11] = A CellTox Green Cytotoxicity Assay to monitor cytotoxicity in HEK293 cells - 32 hour (AID 1224881); also: nearly all actives have a fitted effect of over 40% in size
In short: as §1

[12] = A CellTox Green Cytotoxicity Assay to monitor cytotoxicity in HepG2 cells - 32 hour (AID 1224883); also: nearly all actives have a fitted effect of over 50% in size
In short: as §4

[13] = A CellTox Green Cytotoxicity Assay to monitor cytotoxicity in HEK293 cells - 8 hour (AID 1224884); also: nearly all actives have a fitted effect of over 35% in size
In short: as §1

[14] = qHTS RealTime-Glo MT Cell Viability Assay in HepG2 cells - 16 hour (AID 1224885); also: nearly all actives have a fitted effect of over 50% in size
In short: as §5

[15] = qHTS RealTime-Glo MT Cell Viability Assay in HEK293 cells - 24 hour (AID 1224886)
In short: as §2

[16] = qHTS RealTime-Glo MT Cell Viability Assay in HEK293 cells - 8 hour (AID 1224887)
In short: as §3

[17] = A CellTox Green Cytotoxicity Assay to monitor cytotoxicity in HEK293 cells - 16 hour (AID 1224888); also: nearly all actives have a fitted effect of over 35% in size
In short: as §1

[18] = qHTS RealTime-Glo MT Cell Viability Assay in HepG2 cells - 0 hour (AID 1224889); also: nearly all actives have a fitted effect of over 50% in size
In short: as §5

[19] = A CellTox Green Cytotoxicity Assay to monitor cytotoxicity in HepG2 cells - 8 hour (AID 1224890); also: nearly all actives have a fitted effect of over 45% in size
In short: as §4

[20] = A CellTox Green Cytotoxicity Assay to monitor cytotoxicity in HepG2 cells - 0 hour (AID 1224882); also: nearly all actives have a fitted effect of over 35% in size
In short: as §4
% is scaled to controls: 0 for no effect and ±100 for the full control effect.

C=C(C)C(=O)OCCOP(=O)(O)OCCOC(=O)C(=C)C
inactive: Potency [1] | Potency [2] | outcome [3] | max response [4] -2.48% | outcome [5] | outcome [6] | outcome [7] | outcome [8] | Potency [9] | Potency [10] | Potency [11] | Potency [12] | Potency [13] | outcome [14] | Potency [15] | Potency [16] | outcome [17] | Potency [18] | outcome [19]

Nc1cccc(O)c1
inactive: Potency [1] | Potency [2] | outcome [3] | max response [4] 3.53% | outcome [5] | outcome [6] | outcome [7] | outcome [8] | Potency [9] | Potency [10] | Potency [11] | outcome [20] | Potency [12] | outcome [14] | Potency [16] | Potency [18] | outcome [19]

CCCCNc1ccc(C(=O)OCCN(C)C)cc1
inactive: Potency [1] | Potency [2] | outcome [3] | max response [4] -3.43% | outcome [5] | outcome [6] | outcome [7] | outcome [8] | Potency [9] | Potency [10] | Potency [11] | Potency [12] | Potency [13] | outcome [14] | Potency [16] | Potency [18] | outcome [19]

COP(=O)(OC)OC(c1ccc(Cl)cc1)P(=O)(OC)OC (stereo not given)
inactive: Potency [1] | Potency [2] | outcome [3] | max response [4] 4.98% | outcome [5] | outcome [6] | outcome [7] | outcome [8] | Potency [9] | Potency [10] | Potency [11] | Potency [12] | Potency [13] | outcome [14] | Potency [15] | Potency [16] | outcome [17] | Potency [18] | outcome [19]

CCCCN
inactive: Potency [1] | Potency [2] | outcome [3] | max response [4] 9.77% | outcome [5] | outcome [6] | outcome [7] | outcome [8] | Potency [9] | Potency [10] | Potency [11] | outcome [20] | Potency [12] | Potency [15] | Potency [16] | outcome [17] | Potency [18] | outcome [19]

CN1C(C)(C)CCCC1(C)C
inactive: Potency [1] | Potency [2] | outcome [3] | max response [4] -1.11% | outcome [5] | outcome [6] | outcome [7] | outcome [8] | Potency [9] | Potency [10] | Potency [11] | outcome [20] | Potency [12] | outcome [14] | Potency [16] | outcome [17] | Potency [18] | outcome [19]

CC(=O)/C=C/C1C(C)=CCC(C)C1(C)C (stereo not given)
inactive: Potency [1] | Potency [2] | outcome [3] | max response [4] 1.21% | outcome [5] | outcome [6] | outcome [7] | outcome [8] | Potency [9] | Potency [10] | Potency [11] | Potency [12] | Potency [13] | Potency [15] | Potency [16] | outcome [17] | Potency [18] | outcome [19]

COC(=O)c1ccccc1C(=O)c1ccc(OCCN2CCCCC2)cc1
inactive: Potency [1] | Potency [2] | outcome [3] | max response [4] -12% | outcome [5] | outcome [6] | outcome [7] | outcome [8] | Potency [9] | Potency [10] | Potency [11] | Potency [12] | Potency [13] | Potency [15] | Potency [16] | outcome [17] | outcome [19]

FC(F)(F)c1ccccc1-n1ccnc1
inactive: Potency [1] | Potency [2] | outcome [3] | max response [4] -3.14% | outcome [5] | outcome [6] | outcome [7] | outcome [8] | Potency [9] | Potency [10] | Potency [11] | Potency [12] | Potency [13] | outcome [14] | Potency [15] | Potency [16] | outcome [17] | Potency [18] | outcome [19]

NS(=O)(=O)c1ccc(NC(=O)CCC(=O)O)cc1
inactive: Potency [1] | Potency [2] | outcome [3] | max response [4] 3.03% | outcome [5] | outcome [6] | outcome [7] | outcome [8] | Potency [9] | Potency [10] | Potency [11] | Potency [12] | Potency [13] | outcome [14] | Potency [15] | Potency [16] | outcome [17] | Potency [18] | outcome [19]

Cc1ccc(S(=O)(=O)O)c(C)c1
inactive: Potency [1] | Potency [2] | outcome [3] | max response [4] 3.15% | outcome [5] | outcome [6] | outcome [7] | outcome [8] | Potency [9] | Potency [10] | Potency [11] | outcome [20] | Potency [13] | outcome [14] | Potency [15] | Potency [16] | outcome [17] | Potency [18] | outcome [19]

O=C(CCN1CCN(CCO)CC1)N1c2ccccc2Sc2ccc(C(F)(F)F)cc21
inactive: Potency [1] | Potency [2] | outcome [3] | max response [4] -11.6% | outcome [5] | outcome [6] | outcome [7] | outcome [8] | Potency [9] | Potency [10] | Potency [11] | outcome [20] | Potency [12] | Potency [15] | Potency [16] | outcome [17] | Potency [18] | outcome [19]

CC(C)=O
inactive: Potency [1] | Potency [2] | outcome [3] | max response [4] 0.384% | outcome [5] | outcome [6] | outcome [7] | outcome [8] | Potency [9] | Potency [10] | Potency [11] | Potency [12] | Potency [13] | outcome [14] | Potency [15] | Potency [16] | outcome [17] | Potency [18] | outcome [19]

CC(C)CC(C)CC(C)CC(C)COC(=O)c1ccccc1C(=O)OCC(C)CC(C)CC(C)CC(C)C (stereo not given)
inactive: Potency [1] | Potency [2] | outcome [3] | max response [4] 4.21% | outcome [5] | outcome [6] | outcome [7] | outcome [8] | Potency [9] | Potency [10] | Potency [11] | Potency [12] | Potency [13] | Potency [15] | Potency [16] | outcome [17] | Potency [18] | outcome [19]
